Read-out in test [1]: Cytochrome P450 2C19 (Homo sapiens) (UniProt P33261)
In words: CLD_CYP2C19_48hr: CellzDirect (CLD) Gene Expression Assay for xenobiotic metabolism (CYP2C19) at 48 hours (AID 2283700).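 Note: fitted upward so actives raise CYP2C19 mRNA above the 0.2% DMSO vehicle.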 The method, boiled down:
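Primary human hepatocytes (two donor preparations) dosed daily for two days, harvested at 48 h; CYP2C19 mRNA induction measured by qNPA chemiluminescence. Gain-of-signal fitted relative to 0.2% DMSO vehicle as baseline.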

Read-out in test [2]: xenobiotic metabolism (CYP1A1), CYP1A1 (gene 1543)
Kind of test: CLD_CYP1A1_48hr: CellzDirect (CLD) Gene Expression Assay for xenobiotic metabolism (CYP1A1) at 48 hours (AID 2283705). The method in brief: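 Primary human hepatocytes from two donors dosed daily for two days at multiple concentrations, 0.2% DMSO vehicle; CYP1A1 mRNA induction at 48 h by qNPA chemiluminescence. Cytotoxicity noted by phase-contrast morphology.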

Read-out in test [3]: glucuronosyltransferase (UGT1A1), UGT1A1 (gene 54658)
In words: CLD_UGT1A1_48hr: CellzDirect (CLD) Gene Expression Assay for glucuronosyltransferase (UGT1A1) at 48 hours (AID 2283709).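 Note: actives increase expression relative to DMSO so potency refers to induction.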 The method, boiled down: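 Human primary hepatocytes dosed daily for two days (0.2% DMSO vehicle), harvested at 48 h. UGT1A1 mRNA induction measured by quantitative nuclease protection assay with chemiluminescence; gain of signal versus DMSO; cytotoxicity flagged from morphology.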

Read-out in test [4]: sulfotransferase (SULT2A), SULT2A1 (gene 6822)
In words: CLD_SULT2A_48hr: CellzDirect (CLD) Gene Expression Assay for sulfotransferase (SULT2A) at 48 hours (AID 2283710).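 Note: hits raise SULT2A1 transcript above the 0.2% DMSO vehicle baseline.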 The method, boiled down:
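Primary human hepatocytes (two donor preparations) dosed daily for two days with chemicals at multiple concentrations, vehicle 0.2% DMSO; SULT2A1 mRNA induction at 48 h by quantitative nuclease protection assay, chemiluminescent read-out, fitted for gain of signal versus DMSO.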

The nature of test [5]: CEETOX_H295R_MTT_cell_viability: Viability Assessment in the CeeTox HT-H295R MTT Assay (AID 2283718; active = hit-call score of the fitted dose curve at least 0.9, where 1 is the maximum; inactive = score below 0.9;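 for AC50: curve fitted both ways so AC50 may mark viability loss or gain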). The method, boiled down: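 Human H295R adrenal cells, prestimulated 48 h with 10 uM forskolin, were exposed 48 h to chemicals in 0.1% DMSO. Viability was measured in the same wells by MTT (0.5 mg/ml, 4 h, 37 C), absorbance 570/650 nm, as percent of controls.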
Test [6] is described as follows: Tanguay_ZF_120hpf_ActivityScore_legacy: (Legacy) Oregon State University Tanguay Lab 120 Hour Post-fertilization zebrafish Assay Score for Activity (AID 2283742).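 For AC50: dechorionated Tropical 5D wild-type zebrafish embryos held singly per well; static exposure from 6 hpf until 120 hpf at 28 °C.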 The method, boiled down:
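Dechorionated Tropical 5D embryos, one per well from 6 hpf, statically exposed to 120 hpf at 28 °C in 0.64% DMSO. Mortality and malformations scored binary by brightfield microscopy; activity score combines 18 endpoints, fitted positively versus DMSO.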

Read-out in test [7]: xenobiotic metabolism (CYP1A2), CYP1A2 (gene 1544)
In words: CLD_CYP1A2_48hr: CellzDirect (CLD) Gene Expression Assay for xenobiotic metabolism (CYP1A2) at 48 hours (AID 2283703). The method, boiled down:
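Primary human hepatocytes from two donor preparations were dosed daily for two days at multiple concentrations in 0.2% DMSO vehicle. CYP1A2 mRNA was measured at 48 hours by chemiluminescent quantitative nuclease protection assay, with gain of signal fitted versus DMSO and cytotoxicity annotated from morphology.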

Read-out in test [8]: organic anion transporter (SLCO1B1), SLCO1B1 (gene 10599)
Kind of test: CLD_SLCO1B1_48hr: CellzDirect (CLD) Gene Expression Assay for organic anion transporter (SLCO1B1) at 48 hours (AID 2283707). The method in brief:
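Primary human hepatocytes from two donor preparations dosed daily for two days with multiple concentrations, 0.2% DMSO vehicle. SLCO1B1 mRNA at 48 h by quantitative nuclease protection assay, chemiluminescence; gain-of-signal fitted versus DMSO.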

A short description of test [9]: STM_H9_OrnithineISnorm_perc: Stemina devTOX quickPredict H9 human embryonic stem cell (hESC)-based Assay for Ornithine (ORN) Metabolite Biomarker, Normalized (AID 2283712; active = hit-call score of the fitted dose curve at least 0.9, where 1 is the maximum; inactive = score below 0.9;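 note: ornithine released into spent medium during last day measured by mass spectrometry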). The method, boiled down:
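Cells: undifferentiated H9 hESC. Dosing: 72 h, media replaced every 24 h. Sample: final 24-h conditioned media, 40% acetonitrile. Read: UPLC-HRMS ornithine area vs 13C standard, % DMSO control.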

Test [10] in a line: STM_H9_CystineISnorm_perc: Stemina devTOX quickPredict H9 human embryonic stem cell (hESC)-based Assay for Cystine (CYSS) Metabolite Biomarker, Normalized (AID 2283713; active = hit-call score of the fitted dose curve at least 0.9, where 1 is the maximum; inactive = score below 0.9). The method in brief: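 Secreted cystine was measured by UPLC-HRMS in H9 hESC medium after 72h compound exposure with 24-hourly replenishment. Values are standard-normalized areas relative to 0.1% DMSO.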
A short description of test [11]: STM_H9_OrnCyssISnorm_ratio: Stemina devTOX quickPredict H9 human embryonic stem cell (hESC)-based Assay for Ornithine (ORN):Cystine (CYSS) Ratio (AID 2283714). The method in brief:
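Undifferentiated H9 hESCs exposed 72 h, media and compound replaced every 24 h; final 24-h conditioned media deproteinized and analysed by UPLC-HRMS against C13 spike-ins. Value is the internal-standard-normalized ORN/CYSS ratio versus 0.1% DMSO.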

Test [12] can be described thus: CLD_ACTIN_48hr: CellzDirect (CLD) Gene Expression Assay for Baseline Control (Actin) at 48 hours (AID 2283702). The method in brief: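 Primary human hepatocytes (two donor preparations) dosed daily for two days with ToxCast chemicals at multiple concentrations versus 0.2% DMSO vehicle; harvested at 48 h. Actin mRNA measured as a background control by quantitative nuclease protection assay with chemiluminescence.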

Read-out in test [13]: alkyl and aryl transferase (GSTA2), GSTA2 (gene 2939)
In words: CLD_GSTA2_48hr: CellzDirect (CLD) Gene Expression Assay for alkyl and aryl transferase (GSTA2) at 48 hours (AID 2283708).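 Note: active means mRNA induction above DMSO vehicle baseline.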 The method, boiled down: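 Primary human hepatocytes dosed daily for two days (0.2% DMSO vehicle), harvested at 48 h. GSTA2 mRNA induction measured by quantitative nuclease protection assay with chemiluminescent imaging, fitted for gain of signal relative to DMSO.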

Read-out in test [14]: HMG-CoA synthase (HMGCS2), HMGCS2 (gene 3158)
In words: CLD_HMGCS2_48hr: CellzDirect (CLD) Gene Expression Assay for HMG-CoA synthase (HMGCS2) at 48 hours (AID 2283711). The method in brief:
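Primary human hepatocytes from two donors dosed daily for two days, 0.2% DMSO vehicle. HMGCS2 mRNA measured 48 h after dosing by quantitative nuclease protection assay with chemiluminescent read-out; induction fitted relative to DMSO, cytotoxicity flagged by microscopy.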

Test [15] can be described thus: ArunA_CellTiter_hNC: Viability Assessment in the ArunA Biomedical's Oris Neural Crest (hNC) Cell Migration Assay (AID 2283752). The method, boiled down:
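Viability of embryonic neural crest stem cells from the H9 line is scored 72 h after dosing, with DMSO as negative control and baseline. A drop in CellTiter Aqueous One signal indicates cytotoxicity.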

The nature of test [16]: ArunA_CellTiter_hNP: Viability Assessment in the ArunA Biomedical's Oris Neural Crest (hNC) Cell Migration Assay (AID 2283753). The method in brief: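 H9-derived hNP1 neuroprogenitors, 60,000/well on Matrigel, cultured 16 h, then 72 h chemical exposure in test medium. Cell titer via CellTiter Aqueous One; positive-direction fit vs DMSO.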
A short description of test [17]: ArunA_Migration_hNP: ArunA Biomedical's Oris Neuroprogenitor (hNP) Cell Migration Assay (AID 2283754). The method in brief:
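Human H9-derived hNP1 neuroprogenitors on Matrigel with LIF/bFGF, plated around seeding stoppers for 16 h at 37C; stoppers removed at start of 72 h chemical exposure. Calcein-AM staining, fluorescence 494/517 nm in detection zone; loss-of-signal vs DMSO; cytochalasin D control.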

The nature of test [18]: ArunA_Migration_hNC: ArunA Biomedical's Oris Neural Crest (hNC) Cell Migration Assay (AID 2283755). The method, boiled down: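 Human H9-derived neural crest stem cells, 60,000/well on Matrigel, 16 h at 37C, then 72 h chemical exposure after seeding-stopper removal. Migration into detection zone read as calcein-AM fluorescence (ex494/em517), relative to DMSO.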
Test [19] can be described thus: ArunA_NOG_NucleusCount: ArunA Biomedical's Neurite Outgrowth (NOG) Assay for Nucleus Count (AID 2283756). The method in brief: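 Human H9-derived differentiated neurons were exposed for 48 h right after seeding. Hoechst-stained nuclei gated by size and intensity were counted by automated high-content imaging as viable neurons. Loss of signal vs DMSO.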
The nature of test [20]: ArunA_NOG_NeuriteLength: ArunA Biomedical's Neurite Outgrowth (NOG) Assay for Neurite Length (AID 2283757). The method in brief: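 Differentiated human H9-derived neurons were exposed for 48 h from seeding, then stained with Hoechst and βIII-tubulin. Automated high-content imaging gave total neurite length per valid neuron, counting processes >10 um. Loss of signal was scored versus DMSO.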

This passage reports outcome and AC50 results from PubChem BioAssay (EPA / NIEHS).

SMILES strings stand for the structures. Results filed as inconclusive are left out. Where a structure was tested more than once in an assay, its records may differ in their call. The source made the active and inactive calls. Rule for the calls, unless noted: active = hit-call score of the fitted dose curve at least 0.9, where 1 is the maximum; inconclusive = response in the unintended direction; inactive = score below 0.9.

Cytochrome P450 2C19 (Homo sapiens), sequence (P33261 whole entry, looked up): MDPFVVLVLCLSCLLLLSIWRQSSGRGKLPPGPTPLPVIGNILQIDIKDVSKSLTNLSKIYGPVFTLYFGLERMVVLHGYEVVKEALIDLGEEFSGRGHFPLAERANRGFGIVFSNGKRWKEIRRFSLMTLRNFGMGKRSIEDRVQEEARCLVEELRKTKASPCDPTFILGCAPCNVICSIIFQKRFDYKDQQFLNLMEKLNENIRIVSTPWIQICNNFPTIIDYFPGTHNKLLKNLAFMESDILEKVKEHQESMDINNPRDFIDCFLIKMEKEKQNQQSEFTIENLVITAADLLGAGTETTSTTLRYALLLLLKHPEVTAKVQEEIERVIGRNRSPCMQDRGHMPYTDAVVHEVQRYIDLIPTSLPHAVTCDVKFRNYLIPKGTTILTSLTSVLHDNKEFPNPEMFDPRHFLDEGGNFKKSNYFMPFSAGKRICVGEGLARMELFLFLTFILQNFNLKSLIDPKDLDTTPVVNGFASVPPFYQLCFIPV

For `CCOC(=O)C(Cl)Cc1cc(-n2nc(C)n(C(F)F)c2=O)c(F)cc1Cl` (stereo not drawn), the compound was classed as inactive in [1], in test [2], in [3] and in test [4]. Also, the figures for the AC50 in test [5] and in test [6] were 0.0412 µM (active) and 2.02 µM (active), respectively.
For the compound `COc1nc(NC(C)C)nc(NC(C)C)n1`, the outcome in [1], in test [8], in test [3], in [4], in test [9] and in test [5] was inactive. Besides, the outcome in [6] was inactive. For the same compound, the half-maximal activity concentration (AC50) in test [7] is 7.97 µM (active); in test [2], 4.52 µM (active); in test [10] it was 13.5 µM (active); in [11], 14.6 µM (active).
As for `Cc1c(F)c(F)c(COC(=O)C2C(/C=C(\Cl)C(F)(F)F)C2(C)C)c(F)c1F` (stereo not drawn), the call in test [12], in test [13], in test [3], in [4] and in test [5] was inactive. The AC50 was 4.46 µM (active) in test [7], 20 µM (active) in test [2] and 20.9 µM (active) in test [6].
For the compound `COC(=O)C=C(C)OP(=O)(OC)OC`, the outcome in test [1], in test [12], in test [7], in test [2], in [3] and in test [4] was inactive. The compound was classed as inactive in test [6].
For the compound `COc1nc(C)nc(NC(=O)NS(=O)(=O)c2ccccc2CCC(F)(F)F)n1`, the compound was called inactive in test [12], in test [7], in test [2], in test [8], in test [3] and in [4]. Moreover, the outcome in [14] was inactive. Further, in test [7], the AC50 is 8.01 µM (active).
Regarding `CC1COC(Cn2cncn2)(c2ccc(Oc3ccc(Cl)cc3)cc2Cl)O1` (stereo not drawn), the call in [1], in test [12], in test [3], in [4], in test [14] and in test [6] was inactive. For the same compound, the AC50 is 0.397 µM (active) in [7]; 2 µM (active) in test [2]; 3.93 µM (active) in test [9]; 2.87 µM (active) in test [10]; 3.88 µM (active) in [11]; 0.0749 µM (active) in test [5].
`CCCCC(CC)COC(=O)c1ccccc1C(=O)OCC(CC)CCCC` (stereo not drawn): the call in test [1], in [12], in test [7], in test [2], in test [3] and in test [4] was inactive. In addition, the result in test [9], in [5] and in test [6] was inactive. For the same compound, the results for the AC50 in test [10] and in test [11] were 30 µM (active) and 30.9 µM (active), respectively.
In the case of `Fc1ccc(Oc2ccnc3cc(Cl)cc(Cl)c23)cc1`, the concentration at half-maximal activity (AC50) in test [7] is 3.98 µM (active). For the same compound, the compound was called inactive in [2], in [8], in [3], in test [4] and in test [6].
Take `COC(=O)c1ccccc1C(=O)OC`: the compound was classed as inactive in test [7], in test [8], in [3], in test [4], in test [14] and in test [9]. Besides, the result in test [10], in [11], in [5] and in test [6] was inactive.
For the compound `N#Cc1nn(-c2c(Cl)cc(C(F)(F)F)cc2Cl)c(N)c1S(=O)C(F)(F)F` (stereo not drawn), the outcome in [12], in test [2], in test [3], in test [4] and in test [6] was inactive. In addition, the concentration at half-maximal activity (AC50) in test [9] is 35.5 µM (active); in test [10], 88.7 µM (active); in [11] it was 81.7 µM (active); in test [15], 43.8 µM (active); in test [16], 36.8 µM (active); in [17], 50 µM (active). Besides, the AC50 is 30.9 µM (active) in test [18], 23.2 µM (active) in [19] and 31.8 µM (active) in test [20].

Usually AC50 stands for the midpoint of the concentration-response curve, whichever way the signal moves.
